Inhibition data for 39 molecules are collected here from ChEMBL document CHEMBL1157539, “Thousands of chemical starting points for antimalarial lead identification” (Nature, 2010).

The structures appear in SMILES notation.

Format in all cases: functional
Assay [1] deals with Plasmodium falciparum. In words: GSK_TCMDC: Inhibition of Plasmodium falciparum 3D7 in whole red blood cells, using parasite LDH activity as an index of growth. Test compounds present at 2uM.
The subject of assay [2] is Plasmodium falciparum. In words: GSK_TCMDC: Inhibition of Plasmodium falciparum Dd2 in whole red blood cells, using parasite LDH activity as an index of growth. Test compounds present at 2uM.
Another assay relates to HepG2. In words: GSK_TCMDC: Percent inhibition of human HepG2 cell line. Test compounds present at 10uM.

As to `CCN(CC)CCCN(C(=O)Nc1ccc(C#N)cc1)c1nc(-c2ccc(F)cc2)cs1`, the Inhibition (commonly the percentage by which the read-out fell short of the control) worked out at 99% in the assay on Plasmodium falciparum [1], 68% in the assay on Plasmodium falciparum [2] and 36% with HepG2.
As for `COc1cc2c(cc1O)[C@@H]1[C@H](O)[C@@H](O)C=C3CCN(C2)[C@H]31` [PSEUDOLYCORINE], the Inhibition in the assay with Plasmodium falciparum [1] is on record as 90%; in the assay with Plasmodium falciparum [2], 31%; in the assay on HepG2, 18%.
Take `COc1ccc(NC(=O)Nc2cccc(-c3cccc(-c4nc5cccc(C)c5[nH]4)c3)c2)cc1`: the figures for the Inhibition in the assay with Plasmodium falciparum [1], in the assay on Plasmodium falciparum [2] and in the assay on HepG2 were 100%, 43% and 0%, respectively.
In the case of `CC(C)c1sc(N2CCN(C)CC2)nc1C(=O)NCCc1ccc(Br)cc1.O=C(O)C(F)(F)F`, the results for the Inhibition with Plasmodium falciparum [1], in the assay with Plasmodium falciparum [2] and with HepG2 were 89%, 60% and 0%, respectively.
Turning to `CCN1CCN(CCCCNc2c3ccccc3nc3ccccc23)CC1.Cl`, the Inhibition with Plasmodium falciparum [1] came out at 100%; in the assay on Plasmodium falciparum [2], 0%; in the assay on HepG2 it was 22%.
In the case of `Cc1cc(=O)c(-c2ccc(Oc3ccc(Cl)cc3Cl)cc2)c(C)[nH]1`, the Inhibition turned out to be 93% with Plasmodium falciparum [1], 73% in the assay on Plasmodium falciparum [2] and 0% in the assay on HepG2.
As to `Cc1cc(-c2c[nH]c3ncc(-c4cccc5ncccc45)cc23)ccc1C(=O)O.O=C(O)C(F)(F)F`, the Inhibition was 99% in the assay on Plasmodium falciparum [1], 77% in the assay on Plasmodium falciparum [2] and 31% in the assay on HepG2.
The like results for `COc1ccc(NC(=O)c2ccc(-c3ccc(-c4cccnc4)cc3)c(C)c2)cc1OCCN(C)C.Cl` were, in that order, 99%, 73% and 24%.
The matching figures for `Cc1cccc2nc(-c3ccc(-c4cccc(NC(=O)Nc5cccc(C#N)c5)c4)cc3)[nH]c12`: 100%, 86% and 25%.
The like results for `O=C(/C=C/c1ccc(Cl)c(Cl)c1)NCCCCCN1CC[C@H](NC(=O)Nc2ccc(Oc3ccccc3)cc2)C1` were, in that order, 100%, 14% and 47%.
As for `COc1cc2nc(N3CCC(CNC(=O)c4ccc(-c5ccccc5)cc4)CC3)nc(N)c2cc1OC`, the Inhibition in the assay with Plasmodium falciparum [1] is recorded as 93%; in the assay on Plasmodium falciparum [2], 92%; with HepG2, 11%.
The matching figures for `Cn1cc(CCNc2ccnc(NCCc3coc4ccccc34)n2)c2ccccc21`: 87%, 28% and 26%.
The matching figures for `CCCCCCNC(=O)C1Cc2c([nH]c3ccccc23)C2(CCN(CCc3ccccc3)CC2)N1` (configuration not stated): 96%, 34% and 41%.
The matching figures for `Cl.Fc1cccc(COc2ccc(Nc3ncnc4ccc(-c5nnc(C(F)(F)F)o5)cc34)cc2Cl)c1`: 100%, 77% and 14%.
With `COC(=O)CCCCOc1cc(Cc2cnc(N)nc2N)cc(OC)c1OC`, the results for the Inhibition with Plasmodium falciparum [1], with Plasmodium falciparum [2] and in the assay with HepG2 were 97%, 0% and 0%, respectively.
In the case of `COCCNC(=O)c1ccc(OC2CCN(CC(C)=Cc3ccccc3)CC2)c(Cl)c1`, the Inhibition was determined as 94% in the assay on Plasmodium falciparum [1], 95% in the assay on Plasmodium falciparum [2] and 18% in the assay on HepG2.
Consider `CC(=O)Nc1ccccc1OCc1cc2cc(C(=O)N3CCC(N4C(=O)OCc5ccccc54)CC3)ccc2o1`, for which the Inhibition in the assay on Plasmodium falciparum [1] is 99%; in the assay on Plasmodium falciparum [2] it was 98%; in the assay with HepG2, 34%.
For `CCN(CC)CCc1ccc2c(=O)cc(CCc3cccc(F)c3F)n(CC(=O)N(C)Cc3ccc(-c4ccc(C(F)(F)F)cc4)cc3)c2c1.O=C(O)C(O)C(O)C(=O)O`, the Inhibition in the assay with Plasmodium falciparum [1] is listed as 97%; in the assay on Plasmodium falciparum [2] it was 45%; in the assay with HepG2, 98%.
The matching figures for `CCN1CCN(CCCNc2c3ccccc3nc3ccccc23)CC1.Cl`: 100%, 3% and 44%.
The matching figures for `O=C(Nc1ccccc1)Nc1ccc(-c2cccc(-c3nc4cc(C(F)(F)F)ccc4[nH]3)c2)cc1`: 100%, 73% and 59%.
The like results for `CN(C)CCCNCc1ccc(-c2ccc(C(F)(F)F)cc2)cc1` were, in that order, 96%, 35% and 30%.
In the case of `CN1CCN(c2cc(-c3cccc(C(F)(F)F)c3)nc(-c3ccncc3)n2)CC1`, the Inhibition is recorded as 100% with Plasmodium falciparum [1], 98% in the assay on Plasmodium falciparum [2] and 38% in the assay with HepG2.
The like results for `O=C(/C=C/c1ccc(Cl)c(Cl)c1)NCCCCCCN1CCN(C(=O)Nc2cc(F)cc(F)c2)CC1` were, in that order, 86%, 0% and 23%.
The like results for `CC(C)(C)c1ccc(NC(=O)c2ccc(CN3CCCN(Cc4ccc(F)cc4)CC3)cc2)cc1.O=C(O)C(F)(F)F` were, in that order, 87%, 7% and 55%.
The matching figures for `COc1ccc(-c2cccc(NC(=O)c3cccs3)c2)cc1CN1CCCN(C)CC1.O=C(O)C(F)(F)F`: 100%, 30% and 17%.
`CN1CCN(CCCN(Cc2ccc(-c3ccc(CNCc4ccc5c(c4)OCO5)cc3)cc2)C(=O)Nc2ccccc2)CC1.O=C(O)C(F)(F)F`: the Inhibition in the assay on Plasmodium falciparum [1] was 94%; in the assay with Plasmodium falciparum [2], 77%; in the assay with HepG2 it was 36%.
In the case of `COc1cc(OC)cc(-c2nnc(Sc3ccc(C#N)c([N+](=O)[O-])c3)n2C)c1`, the Inhibition is on record as 95% in the assay with Plasmodium falciparum [1], 77% with Plasmodium falciparum [2] and 1% with HepG2.
The like results for `Cl.O=C(N[C@@H](Cc1ccccc1)[C@H](O)CNC1CCCc2ccccc21)c1cc(C2CCCC2)cc(N2CCCC2=O)c1` (some centres not stated) were, in that order, 97%, 99% and 31%.
Take `COc1ccc(C(C(=O)NC2CCN(C[C@H](O)c3ccnc4ccc(OC)cc34)CC2)N2CCc3ccccc3C2)cc1` (some centres not stated): the figures for the Inhibition with Plasmodium falciparum [1], in the assay on Plasmodium falciparum [2] and with HepG2 were 96%, 30% and 19%, respectively.
The matching figures for `Cc1ccc(S(=O)(=O)N(CCCN2CCN(C)CC2)Cc2csc(-c3ccc(CNCc4ccccc4)cc3)n2)cc1.O=C(O)C(F)(F)F`: 97%, 90% and 15%.
The matching figures for `CN(CCS(C)(=O)=O)Cc1ccc(-c2ccc3ncnc(Nc4ccc(OCc5cccc(F)c5)c(Cl)c4)c3c2)o1.Cc1ccc(S(=O)(=O)O)cc1`: 100%, 65% and 25%.
For the molecule `CCN(CC)CCN(Cc1ccc(-c2ccc(C(F)(F)F)cc2)cc1)C(=O)Cn1c(CCc2cccc(F)c2F)nc(=O)c2ccccc21.O=C(O)C(O)C(O)C(=O)O`, the Inhibition came out at 97% in the assay on Plasmodium falciparum [1], 60% in the assay on Plasmodium falciparum [2] and 49% in the assay on HepG2.
Regarding `CC(C)Sc1nc2c(c(=O)n1CCc1ccccc1)C1(CCCC1)Cc1ccccc1-2`, the Inhibition in the assay on Plasmodium falciparum [1] was 100%; in the assay on Plasmodium falciparum [2] it was 88%; with HepG2, 0%.
The matching figures for `CC(Cc1ccc(CN(CC(N)=O)Cc2ccc(CC(C)NCCc3cccc(Cl)c3)cc2)cc1)NCCc1cccc(Cl)c1.O=C(O)C(F)(F)F` (configuration not stated): 95%, 68% and 26%.
For `Nc1cccc(CNCc2ccc(-c3ccc(-c4nc5cc(F)ccc5[nH]4)s3)cc2)c1.O=C(O)C(F)(F)F`, the Inhibition with Plasmodium falciparum [1] was determined as 100%; in the assay on Plasmodium falciparum [2], 93%; with HepG2, 12%.
For the molecule `COc1ccc2nccc([C@@H](O)CN3CCC(NC(=O)C(c4cc5ccccc5o4)N4CCN(Cc5ccccc5)CC4)CC3)c2c1` (some centres not stated), the Inhibition with Plasmodium falciparum [1] is listed as 91%; in the assay with Plasmodium falciparum [2], 75%; with HepG2 it was 30%.
For `N=C(N)c1ccc(Oc2ccc(C(=N)N)cc2)cc1.O=S(=O)(O)CCO`, the Inhibition in the assay with Plasmodium falciparum [1] is 92%; in the assay on Plasmodium falciparum [2], 85%; with HepG2, 18%.
The matching figures for `Br.c1ccc(-c2nc(Nc3ccncc3)sc2-c2ccccc2)cc1`: 97%, 18% and 0%.
As to `NC1=NC(Cc2ccccc2)(c2ccncc2)C(=O)N1CCCc1ccccc1` (configuration not stated), the Inhibition is reported as 86% in the assay on Plasmodium falciparum [1], 1% in the assay with Plasmodium falciparum [2] and 1% with HepG2.
